This note sets out measurements from PubChem BioAssay (EPA / NIEHS).

Results filed as inconclusive are left out. The source made the active and inactive calls. The calls were made as follows, unless noted: active = hit-call score of the fitted dose curve at least 0.9, where 1 is the maximum; inactive = score below 0.9.

Test [1] is described as follows: BSK_LPS_PGE2: BioMAP Diversity Plus: LPS Assay for Prostaglandin E2 (PGE2) Biomarker Activity (AID 2283082). As to conditions: primary human HUVEC with PBMC; actives raise or lower the signal. The method in brief: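 Compounds were added to the LPS co-culture of endothelium and PBMC, and PGE2 was measured by ELISA after 24 h. Responses in either direction were fitted with DMSO as baseline.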

Read-out in test [2]: Macrophage colony-stimulating factor (MCSF), CSF1 (gene 1435)
In words: BSK_LPS_MCSF: BioMAP Diversity Plus: LPS Assay for Macrophage colony-stimulating factor (MCSF) Biomarker Activity (AID 2283083). As to conditions: primary human HUVEC with PBMC; actives raise or lower the signal. The essentials: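 Bidirectional fitting against DMSO was applied to M-CSF levels read by ELISA at 24 h post-dose. The system pairs human umbilical vein endothelium with peripheral blood mononuclear cells; parallel SRB staining tracked cytotoxicity.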

Read-out in test [3]: Tissue Factor, F3 (gene 2152)
In words: BSK_LPS_TissueFactor: BioMAP Diversity Plus: LPS Assay for Tissue Factor Biomarker Activity (AID 2283084). As to conditions: primary human HUVEC with PBMC; actives raise or lower the signal. The essentials:
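Compound was added to an endothelial cell/PBMC co-culture, and after 24 h tissue factor (CD142) was read by ELISA. Gain or loss of signal was fitted against a DMSO baseline, and parallel SRB staining (560 nm) tracked overt cytotoxicity.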

Read-out in test [4]: Vascular cell adhesion molecule 1 (VCAM1), VCAM1 (gene 7412)
In words: BSK_LPS_VCAM1: BioMAP Diversity Plus: LPS Assay for Vascular cell adhesion molecule 1 (VCAM1) Biomarker Activity (AID 2283086). As to conditions: primary human HUVEC with PBMC; actives raise or lower the signal. The method in brief:
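Cells are dosed in an LPS-stimulated endothelial/mononuclear co-culture and, after 24 h, VCAM-1 is quantified by ELISA. Activity in either direction is fitted relative to the DMSO negative control.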

Read-out in a further test: CD38, CD38 (gene 952)
In words: BSK_SAg_CD38: BioMAP Diversity Plus: SAg Assay for CD38 Biomarker Activity (AID 2283087). As to conditions: primary human HUVEC with PBMC; actives raise or lower the signal. The essentials:
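CD38 quantified by ELISA (fluorescence) in a superantigen-activated endothelial cell–PBMC co-culture at 24 h post-dose. Activity fitted in both directions relative to DMSO; parallel SRB and Alamar Blue cytotoxicity read-outs.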

Read-out in another test: CD40, CD40 (gene 958)
Kind of test: BSK_SAg_CD40: BioMAP Diversity Plus: SAg Assay for CD40 Biomarker Activity (AID 2283088). As to conditions: primary human HUVEC with PBMC; actives raise or lower the signal. The method in brief:
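CD40 is measured by fluorescence ELISA in an endothelial/PBMC primary human co-culture at 24 h post-dose. Fitting is bidirectional, DMSO baseline. Parallel SRB staining (560 nm) flags cytotoxicity.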

Read-out in a further test: CD69, CD69 (gene 969)
In words: BSK_SAg_CD69: BioMAP Diversity Plus: SAg Assay for CD69 Biomarker Activity (AID 2283089).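 As to AC50: cell surface CD69 protein quantified by ELISA with fluorescence detection.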 As to conditions: primary human HUVEC with PBMC; actives raise or lower the signal. The method in brief:
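Primary human vascular co-culture (umbilical vein endothelium with peripheral blood mononuclear cells) exposed to test chemical for 24 h. CD69 levels quantified by fluorescence ELISA; DMSO served as negative control for bidirectional fitting.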

Read-out in test [5]: Monocyte Chemoattractant Protein-1 (MCP1), CCL2 (gene 6347)
In words: BSK_SAg_MCP1: BioMAP Diversity Plus: SAg Assay for Monocyte Chemoattractant Protein-1 (MCP1) Biomarker Activity (AID 2283090). As to conditions: primary human HUVEC with PBMC; actives raise or lower the signal. The method in brief:
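Values derive from bidirectional fitting of ELISA-measured MCP1 against DMSO controls. Readings were taken 24 h after dosing human vascular endothelial cells co-cultured with peripheral blood mononuclear cells under superantigen stimulation.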

Read-out in test [6]: E-selectin (Homo sapiens) (UniProt P16581)
In words: BSK_SAg_Eselectin: BioMAP Diversity Plus: SAg Assay for Eselectin Biomarker Activity (AID 2283091). As to conditions: primary human HUVEC with PBMC; actives raise or lower the signal. The method in brief:
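Cell-surface E-selectin is read by ELISA at 24 h in the SAg co-culture of HUVEC and PBMC. Curves are fitted in both directions relative to DMSO. Parallel SRB total-protein staining tracks overt toxicity.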

Read-out in test [7]: Monokine induced gamma interferon (MIG), CXCL9 (gene 4283)
In words: BSK_SAg_MIG: BioMAP Diversity Plus: SAg Assay for Monokine induced gamma interferon (MIG) Biomarker Activity (AID 2283092). As to conditions: primary human HUVEC with PBMC; actives raise or lower the signal. The essentials: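 Endothelial cells and PBMC were co-cultured, exposed to test chemicals, and sampled 24 h later. MIG was measured by ELISA, and responses were fitted in both directions relative to DMSO.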

A short description of test [8]: BSK_SAg_PBMCCytotoxicity: PBMC Cytotoxicity Assessment in the BioMAP Diversity Plus: SAg Assay (AID 2283093).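 Also: PBMC viability measured as Alamar Blue reduction fluorescence at 546/580 nm; fitted both ways against DMSO so a hit may be loss or gain of signal.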 As to conditions: primary human HUVEC with PBMC. The essentials:
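Alamar Blue reduction (6 h, ex/em 546/580 nm) read after 90 h culture of PBMC pre-dosed 1 h then stimulated with SEB plus TSST-1, 20 ng/mL each. Gain or loss of signal fitted relative to DMSO.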

Read-out in test [9]: Interleukin-8 (IL8), CXCL8 (gene 3576)
Kind of test: BSK_SAg_IL8: BioMAP Diversity Plus: SAg Assay for Interleukin-8 (IL8) Biomarker Activity (AID 2283094). As to conditions: primary human HUVEC with PBMC; actives raise or lower the signal. The essentials:
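Chemicals were dosed onto a human endothelial–PBMC co-culture, and IL-8 was quantified by ELISA after 24 h. Both increases and decreases were fitted relative to DMSO.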

Test [10] is described as follows: BSK_SAg_Proliferation: Cell Proliferation Assessment in the BioMAP Diversity Plus: SAg Assay (AID 2283095).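 Also: relative cell number as total protein by SRB absorbance in sub-confluent culture.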 As to conditions: primary human HUVEC with PBMC. The essentials: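 Absorbance of sulforhodamine B at 560 nm reports total protein in a human vascular endothelial/PBMC co-culture after 96 h chemical exposure. Gain or loss of signal is fitted in both directions against DMSO.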

Test [11] is described as follows: BSK_SAg_SRB: Viability Assessment in the BioMAP Diversity Plus: SAg Assay (AID 2283096).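 Also: cells read one day after compound addition; hits may be either gain or loss of signal compared with DMSO.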 As to conditions: primary human HUVEC with PBMC. The essentials: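 SRB absorbance at 560 nm served as the viability read-out. Cells (HUVEC plus peripheral blood mononuclear cells) were TCA-fixed and stained 24 h post-dosing; activity fitted in both directions against DMSO controls.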

For test [12], the target named is human CYP1A1, CYP1A1 (gene 1543) (UniProt P04798). Kind of test: NVS_ADME_hCYP1A1: NovaScreen (NVS) CYP450-related Enzyme Activity (ADME) Assay for human CYP1A1 (AID 2283100; active = hit-call score of the fitted dose curve at least 0.9, where 1 is the maximum). The essentials: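 Chemicals were first tested in duplicate at 10 uM, and those passing a 30% inhibition threshold were rerun as concentration series topping at 20 uM. Fluorescence read-out of recombinant enzyme turnover after 1 h, relative to acetonitrile.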

For test [13], the target named is human CYP2B6, CYP2B6 (gene 1555) (UniProt P20813). In words: NVS_ADME_hCYP2B6: NovaScreen (NVS) CYP450-related Enzyme Activity (ADME) Assay for human CYP2B6 (AID 2283101; active = hit-call score of the fitted dose curve at least 0.9, where 1 is the maximum). The method in brief:
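Cell-free recombinant enzyme assay with a fluorogenic substrate; fluorescence intensity read 1 hour after dosing. Loss of signal relative to acetonitrile negative control indicates inhibition. Primary screen run in duplicate at 10 uM, actives then tested in concentration series.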

Read-out in test [14]: Tumor necrosis factor (Homo sapiens) (UniProt P01375)
In words: BSK_LPS_TNFa: BioMAP Diversity Plus: LPS Assay for Tumour Necrosis Factor alpha (TNFa) Biomarker Activity (AID 2283085).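 As to AC50: TNFa protein level quantified by ELISA in the co-culture.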 As to conditions: primary human HUVEC with PBMC; actives raise or lower the signal. The essentials:
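Cells (umbilical vein endothelium plus peripheral blood mononuclear cells) were dosed with chemical, incubated 24 h, then TNFa was quantified by ELISA; values derive from bidirectional fitting with DMSO as baseline.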

The target in test [15] is human CYP2A6, CYP2A6 (gene 1548) (UniProt P11509). In words: NVS_ADME_hCYP2A6: NovaScreen (NVS) CYP450-related Enzyme Activity (ADME) Assay for human CYP2A6 (AID 2283099; active = hit-call score of the fitted dose curve at least 0.9, where 1 is the maximum). The method in brief: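 Compounds screened at 10 uM (duplicate) and, if active, titrated to a 20 uM top concentration against insect-cell-expressed CYP2A6. Loss of fluorescent product signal after 0.5 h, relative to acetonitrile baseline, indicates inhibition.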

One may read the AC50 as the concentration giving half of the maximal activity seen.

Tumor necrosis factor (Homo sapiens), sequence (P01375 whole entry, looked up): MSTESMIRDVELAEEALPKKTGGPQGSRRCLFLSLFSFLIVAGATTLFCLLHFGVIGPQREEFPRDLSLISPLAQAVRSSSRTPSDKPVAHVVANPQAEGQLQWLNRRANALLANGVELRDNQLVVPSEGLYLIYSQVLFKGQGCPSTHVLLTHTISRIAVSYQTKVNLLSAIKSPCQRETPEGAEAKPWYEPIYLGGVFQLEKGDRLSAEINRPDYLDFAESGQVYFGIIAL
E-selectin (Homo sapiens), sequence (P16581 whole entry, looked up): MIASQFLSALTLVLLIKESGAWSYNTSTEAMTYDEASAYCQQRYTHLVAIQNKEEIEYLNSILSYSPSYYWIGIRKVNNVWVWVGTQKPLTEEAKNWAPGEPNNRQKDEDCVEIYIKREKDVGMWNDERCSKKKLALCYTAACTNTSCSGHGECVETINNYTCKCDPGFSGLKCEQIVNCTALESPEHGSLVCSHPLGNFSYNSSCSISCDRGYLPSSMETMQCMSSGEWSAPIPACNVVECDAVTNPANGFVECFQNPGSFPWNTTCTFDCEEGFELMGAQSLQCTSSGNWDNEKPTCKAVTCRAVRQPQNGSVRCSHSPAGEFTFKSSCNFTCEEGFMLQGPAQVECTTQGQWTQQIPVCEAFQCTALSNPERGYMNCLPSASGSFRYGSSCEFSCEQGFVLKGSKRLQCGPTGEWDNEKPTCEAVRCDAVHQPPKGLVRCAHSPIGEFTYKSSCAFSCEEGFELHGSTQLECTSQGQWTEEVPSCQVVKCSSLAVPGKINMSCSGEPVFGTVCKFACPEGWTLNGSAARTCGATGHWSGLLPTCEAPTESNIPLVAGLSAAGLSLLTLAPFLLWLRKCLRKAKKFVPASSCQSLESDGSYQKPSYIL
human CYP1A1, CYP1A1 (gene 1543), sequence (P04798 whole entry, looked up): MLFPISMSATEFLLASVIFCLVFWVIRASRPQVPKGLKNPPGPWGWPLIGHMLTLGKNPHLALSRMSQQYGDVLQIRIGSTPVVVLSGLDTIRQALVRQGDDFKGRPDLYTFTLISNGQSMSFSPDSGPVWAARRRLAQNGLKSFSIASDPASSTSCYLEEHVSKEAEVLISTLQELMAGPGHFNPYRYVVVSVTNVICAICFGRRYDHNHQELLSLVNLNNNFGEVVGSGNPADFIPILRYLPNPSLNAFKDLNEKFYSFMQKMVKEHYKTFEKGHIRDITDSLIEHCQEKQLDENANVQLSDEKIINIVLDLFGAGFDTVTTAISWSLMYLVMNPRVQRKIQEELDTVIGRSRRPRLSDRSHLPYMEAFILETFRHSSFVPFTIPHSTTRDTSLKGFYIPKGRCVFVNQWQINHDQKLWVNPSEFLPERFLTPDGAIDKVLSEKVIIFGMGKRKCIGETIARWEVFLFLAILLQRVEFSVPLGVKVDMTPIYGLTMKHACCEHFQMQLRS
human CYP2A6, CYP2A6 (gene 1548), sequence (P11509 whole entry, looked up): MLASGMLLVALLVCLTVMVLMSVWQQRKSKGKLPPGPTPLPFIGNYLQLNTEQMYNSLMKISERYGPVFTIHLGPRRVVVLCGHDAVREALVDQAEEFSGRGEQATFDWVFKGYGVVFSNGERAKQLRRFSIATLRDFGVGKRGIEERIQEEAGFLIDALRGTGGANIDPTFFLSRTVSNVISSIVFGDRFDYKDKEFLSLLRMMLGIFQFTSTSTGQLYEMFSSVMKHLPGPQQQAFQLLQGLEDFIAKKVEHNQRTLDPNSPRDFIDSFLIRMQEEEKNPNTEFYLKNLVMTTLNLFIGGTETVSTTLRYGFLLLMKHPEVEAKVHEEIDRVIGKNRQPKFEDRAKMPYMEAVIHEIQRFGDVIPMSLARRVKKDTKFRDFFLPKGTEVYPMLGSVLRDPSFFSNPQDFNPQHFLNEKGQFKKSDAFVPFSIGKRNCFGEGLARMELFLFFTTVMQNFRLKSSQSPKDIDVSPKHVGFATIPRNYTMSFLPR
human CYP2B6, CYP2B6 (gene 1555), sequence (P20813 whole entry, looked up): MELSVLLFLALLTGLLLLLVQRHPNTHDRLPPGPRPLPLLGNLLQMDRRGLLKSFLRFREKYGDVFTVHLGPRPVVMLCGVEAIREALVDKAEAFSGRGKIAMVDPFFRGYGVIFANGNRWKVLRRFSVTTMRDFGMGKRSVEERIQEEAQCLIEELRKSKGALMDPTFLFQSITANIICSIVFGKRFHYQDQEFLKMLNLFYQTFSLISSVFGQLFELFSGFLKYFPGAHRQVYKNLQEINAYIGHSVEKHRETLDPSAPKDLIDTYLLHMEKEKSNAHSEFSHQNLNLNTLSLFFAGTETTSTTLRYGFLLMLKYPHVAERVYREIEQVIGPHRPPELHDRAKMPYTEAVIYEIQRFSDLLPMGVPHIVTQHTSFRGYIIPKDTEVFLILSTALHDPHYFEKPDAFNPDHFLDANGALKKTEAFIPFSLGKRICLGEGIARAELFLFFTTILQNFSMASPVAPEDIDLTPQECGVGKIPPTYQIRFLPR

In the case of `CC(C)(C)C(O)(CCc1ccc(Cl)cc1)Cn1cncn1` (stereo not given), the outcome in test [1] was “inactive”; in test [2], “inactive”; in test [3], “inactive”; in test [4], “inactive”; with CD38, CD38 (gene 952) it was “inactive”; with CD40, CD40 (gene 958), “inactive”. For the same compound, the outcome was “inactive” with CD69, CD69 (gene 969); “inactive” in [5]; “inactive” in [6]; “inactive” in test [7]; “inactive” in [8]; “inactive” in [9]. The result in [10], in [11], in test [12] and in test [13] was inactive.
`CCCCCOC(=O)c1ccccc1C(=O)OCCCCC`: the AC50 in [1] was 17.7 µM (active); in test [14] it was 20 µM (active); in test [4], 20 µM (active); with CD38, CD38 (gene 952) it was 31.6 µM (active); with CD40, CD40 (gene 958), 24.8 µM (active); with CD69, CD69 (gene 969), 20 µM (active). The AC50 is 32.4 µM (active) in [6], 30.8 µM (active) in [9], 31.9 µM (active) in test [10] and 32.4 µM (active) in test [11]. The result in [3], in [5], in test [7] and in test [8] was inactive.
Consider `Brc1ccc(Oc2ccccc2)cc1`, for which the outcome in test [1] was “inactive”; in test [2] it was “inactive”; in test [3] it was “inactive”; in test [4], “inactive”; with CD38, CD38 (gene 952), “inactive”; with CD40, CD40 (gene 958), “inactive”. Moreover, the outcome is “inactive” with CD69, CD69 (gene 969); “inactive” in test [5]; “inactive” in test [6]; “inactive” in test [7]; “inactive” in test [8]; “inactive” in test [9]. In addition, the outcome in test [10] and in [11] was inactive.
On to `C[N+](C)(C)CC1CO1` (stereo not given), for which the outcome in test [1] was “inactive”; in test [2], “inactive”; in test [3], “inactive”; in test [4], “inactive”; in the test with CD38, CD38 (gene 952), “inactive”; with CD40, CD40 (gene 958) it was “inactive”. Moreover, the outcome is “inactive” with CD69, CD69 (gene 969); “inactive” in test [5]; “inactive” in [6]; “inactive” in test [7]; “inactive” in test [8]; “inactive” in test [9]. For the same compound, the outcome in test [10], in test [11] and in test [15] was inactive.
On to `O=[N+]([O-])c1ccc(Oc2ccc(Cl)cc2Cl)cc1`, for which the outcome was “inactive” in test [1]; “inactive” in [3]; “inactive” in test [4]; “inactive” with CD69, CD69 (gene 969); “inactive” in [7]; “inactive” in test [8]. In test [11], the result was inactive. Moreover, the AC50 in [2] is 31.1 µM (active); in the test with CD38, CD38 (gene 952), 29.8 µM (active); with CD40, CD40 (gene 958) it was 20 µM (active); in [5], 29.1 µM (active); in test [6] it was 27.4 µM (active); in test [9] it was 33.9 µM (active). For the same compound, the AC50 in [10] was 32 µM (active).
As to `N#CC(Br)(Br)C(N)=O`, the outcome in [1] is “inactive”; in [3] it was “inactive”; in test [14] it was “inactive”; in test [4], “inactive”; in the test with CD38, CD38 (gene 952), “inactive”; in the test with CD40, CD40 (gene 958), “inactive”. Moreover, the outcome with CD69, CD69 (gene 969) is “inactive”; in test [5], “inactive”; in test [6], “inactive”; in test [7], “inactive”; in test [8], “inactive”; in test [9], “inactive”. In addition, the result in [10] and in test [11] was inactive.
For `c1ccc(C2CO2)cc1` (stereo not given), the outcome in [1] was “inactive”; in test [3] it was “inactive”; in test [14], “inactive”; in [4], “inactive”; with CD38, CD38 (gene 952), “inactive”; with CD40, CD40 (gene 958), “inactive”. For the same compound, the outcome with CD69, CD69 (gene 969) was “inactive”; in [5], “inactive”; in test [6], “inactive”; in test [7], “inactive”; in test [8], “inactive”; in test [9] it was “inactive”. Further, the result in test [10] and in test [11] was inactive.
Consider `CCC12COCN1COC2`, for which the outcome in test [1] was “inactive”; in test [3], “inactive”; in test [14], “inactive”; in test [4] it was “inactive”; with CD38, CD38 (gene 952) it was “inactive”; with CD40, CD40 (gene 958) it was “inactive”. Moreover, the outcome with CD69, CD69 (gene 969) is “inactive”; in test [5] it was “inactive”; in test [6], “inactive”; in test [7], “inactive”; in test [8] it was “inactive”; in test [9], “inactive”. Besides, the result in test [10] and in test [11] was inactive.
